The values below come from PubChem BioAssay (EPA / NIEHS).

Records with an inconclusive call do not appear. The source made the active and inactive calls. Rule for the calls: active = hit-call score of the fitted dose curve at least 0.9, where 1 is the maximum; inconclusive = response in the unintended direction; inactive = score below 0.9.

Chain of Androgen receptor (Homo sapiens) (P10275 whole entry, looked up): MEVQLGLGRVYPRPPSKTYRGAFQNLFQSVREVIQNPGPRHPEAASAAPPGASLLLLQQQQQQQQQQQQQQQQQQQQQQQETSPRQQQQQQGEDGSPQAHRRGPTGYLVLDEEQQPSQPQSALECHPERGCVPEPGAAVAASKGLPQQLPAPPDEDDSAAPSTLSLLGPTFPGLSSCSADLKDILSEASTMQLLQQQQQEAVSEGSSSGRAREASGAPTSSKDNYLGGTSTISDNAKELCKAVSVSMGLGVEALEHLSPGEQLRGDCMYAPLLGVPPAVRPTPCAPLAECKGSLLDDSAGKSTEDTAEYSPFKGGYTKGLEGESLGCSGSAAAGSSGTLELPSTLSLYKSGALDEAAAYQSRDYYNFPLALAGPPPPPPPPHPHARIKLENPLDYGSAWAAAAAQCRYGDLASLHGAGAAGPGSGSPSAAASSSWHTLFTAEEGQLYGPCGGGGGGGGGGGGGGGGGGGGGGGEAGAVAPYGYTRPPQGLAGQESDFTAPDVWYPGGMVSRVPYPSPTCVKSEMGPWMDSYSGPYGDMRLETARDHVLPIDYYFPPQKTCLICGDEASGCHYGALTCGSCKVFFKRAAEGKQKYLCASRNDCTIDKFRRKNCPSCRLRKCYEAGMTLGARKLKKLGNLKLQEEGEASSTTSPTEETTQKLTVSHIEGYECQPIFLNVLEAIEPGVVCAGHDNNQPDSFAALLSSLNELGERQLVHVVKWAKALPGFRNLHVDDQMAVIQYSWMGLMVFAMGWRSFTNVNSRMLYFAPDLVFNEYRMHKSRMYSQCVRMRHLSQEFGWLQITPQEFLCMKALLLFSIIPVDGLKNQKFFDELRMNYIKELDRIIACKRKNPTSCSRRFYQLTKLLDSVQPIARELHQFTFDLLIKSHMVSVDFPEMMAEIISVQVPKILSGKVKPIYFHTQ

The target of this assay is Androgen receptor (Homo sapiens) (UniProt P10275). Briefly: ATG_AR_TRANS: Attagene TRANS-FACTORIAL HepG2 Assay for human Androgen Receptor (AR) (AID 2282973). The settings on record: HepG2 Attagene TRANS-FACTORIAL AR reporter transcription. The method, then:
ATG_TRANS is a cell-based, multiplexed-readout assay that uses HepG2, a human liver cell line, with measurements taken at 24 hours after chemical dosing in a 24-well plate.ATG_AR_TRANS is one of 30 assay component(s) measured or calculated from the ATG_TRANS assay. It is designed to make measurements of mRNA induction, a form of inducible reporter, as detected with fluorescence intensity signals by Reverse transcription polymerase chain reaction (RT-PCR) and Capillary electrophoresis technology.Data from the assay component ATG_AR_TRANS was analyzed into 1 assay endpoint. This assay endpoint, ATG_AR_TRANS, was analyzed in the positive analysis fitting direction relative to DMSO as the negative control and baseline of activity. Using a type of inducible reporter, measures of mRNA for gain-of-signal activity can be used to understand the reporter gene at the transcription factor-level as they relate to the gene AR. Furthermore, this assay endpoint can be referred to as a primary readout, because this assay has produced multiple assay endpoints where this one serves a reporter gene function. To generalize the intended target to other relatable targets, this assay endpoint is annotated to the nuclear receptor intended target family, where the subfamily is steroidal.
Human liver HepG2 cells are transiently transfected with multiple reporter transcription units (MRTUs) in 6-well plates using FuGene 6 reagent (Roche; 3 ml FuGene/1 mg DNA). The MRTU constructs are regulated by a cis-regulating element (promoter). […] A major difference between the CIS and TRANS system is that in CIS activities of endogenous TFs are measured, whereas the TRANS assay evaluates changes in activities of exogenous, chimeric NR-Gal4 proteins. […] At the end of 24 hour incubation, total RNA was isolated using TriZol reagent (Invitrogen). The isolated RNA is then reverse-transcribed using oligo(dT) primer and Mo-MLV reverse transcriptase (Invitrogen) with DNAse I (Ambion) treatment for 30 min. The one-tenth of the produced cDNA was amplified by PCR using Taq DNA polymerase (Invitrogen) and two reporter sequence-specific primers. The PCR products were fluorescently labeled by primer extension with 6-arboxyfluorescein (6-FAM) 5'-labeled reporter sequence-specific primer (2 min at 95 C, 20 s at 68 C and 10 min at 72 C) and these products were digested with 5U of HpaI (New England Biolabs) for 2h at 37 C. The fragments were purified using Qiaquick PCR columns (Qiagen), analyzed on an ABI 3130xL genetic analyzer (Applied Biosystems) with peak positions identified by using a set of X-rhodamine (ROX)-labeled MapMarker1000 molecular weight standards (BioVentures). The raw capillary electrophoresis data was processed using Attagraph software (Attagene).
In the case of `O=P(OCC(Br)CBr)(OCC(Br)CBr)OCC(Br)CBr` (stereo not given), the call was inactive. On to `CC(=O)c1ccc(-c2ccccc2)cc1`, for which the call was inactive. Then `COC(=O)C(F)(F)C(F)(F)OC(F)(C(F)(F)F)C(F)(F)OC(F)=C(F)F` (stereo not given), with “inactive”. Then `FC(F)(F)C(F)(C(F)(F)F)C(F)(F)C(F)(F)CC1CO1` (stereo not given), with “inactive”; and `N#Cc1c(-c2ccc(Cl)cc2)[nH]c(C(F)(F)F)c1Br`, with “inactive”; and `ClC(Cl)=C(c1ccc(Cl)cc1)c1ccccc1Cl`, with “inactive”. Then `CCOP(=S)(S)OCC`, with “inactive”; and `O=C(O)C=CC(F)(C(F)(F)F)C(F)(F)F`, with “inactive”; and `CC(O)C(F)(F)C(F)(F)F` (stereo not given), with “inactive”. Regarding `CCN(CC)c1ccccc1`, the result was inactive. Then `OCC(F)(F)OC(F)(F)C(F)(F)OC(F)(F)C(F)(F)OC(F)(F)F`, with “inactive”; and `O=C(O)C(F)(OC(F)(F)C(F)(F)C(F)(F)F)C(F)(F)F` (stereo not given), with “inactive”. Then `COP(N)(=S)OC`, with “inactive”.

`C=CC(=O)OCC(CC)(COC(=O)C=C)COC(=O)C=C`: the result was inactive. Then `CO/N=C(/C(=O)OC)c1ccccc1COc1ccccc1C`, with “inactive”. Then `N#C/C=C/c1ccccc1`, with “inactive”. As for `COP(=O)(CCC(=O)NCO)OC`, the call was inactive.

With `CC(O)C#N` (stereo not given), the result was inactive. Then `Clc1ccc(Oc2ccccc2)cc1`, with “inactive”; and `NC(=O)C(F)(F)C(F)(F)F`, with “inactive”; and `ClC1=C(Cl)C2(Cl)C3C(Cl)C(Cl)CC3C1(Cl)C2(Cl)Cl` (stereo not given), with “inactive”. As for `CCOP(=S)(OCC)SCS(=O)(=O)CC`, the outcome was inactive.

With `OCC(F)(F)OC(F)(F)C(F)(F)OC(F)(F)C(F)(F)OC(F)(F)CO`, the call was inactive. Regarding `CCCCC(CC)COP(=O)(Oc1ccccc1)Oc1ccccc1` (stereo not given), the outcome was inactive. `CCCCCCCc1ccc(O)cc1`: the result was inactive. Then `CC(C)CBr`, with “inactive”; and `O=C(O)C(F)(F)OC(F)(F)C(F)(F)OC(F)(F)F`, with “inactive”. Then `O=C(O)C(F)(F)OC(F)(F)C(F)(F)OC(F)(F)C(=O)O`, with “inactive”; and `CCNc1nc(Cl)nc(NC(C)(C)C)n1`, with “inactive”. Then `Nc1ccc([N+](=O)[O-])cc1Cl`, with “inactive”. For the compound `C=CC(=O)OCC(F)(F)C(F)F`, the call was inactive. Then `O=S(=O)(F)C(F)(F)C(F)(F)C(F)(F)C(F)(F)C(F)(F)C(F)(F)C(F)(F)C(F)(F)F`, with “inactive”. As to `OCC(F)(F)OC(F)(F)C(F)(F)OC(F)(F)CO`, the compound was classed as inactive. Then `CCCCN(CC)C(=O)SCCC`, with “inactive”; and `COP(=O)(O)OC`, with “inactive”.
